For assay [1], the target named is Lysosomal acid glucosylceramidase (Homo sapiens) (UniProt P04062). The assay can be described thus: Glucocerebrosidase-p2 (AID 348; in the data active = potency below about 10 µM; also: potency is read from the fitted curve at half-maximal effect). As to conditions: purified GBA, blue fluorogenic substrate, 40 min. The essentials: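 Compounds titrated from 0.6 nM upwards against 0.2 nM enzyme in pH 5.9 citric acid/KH2PO4, taurocholate, tween-20; blue fluorogenic substrate 80 uM, 40 min room temperature, stopped and read Ex 365/Em 440 for AC50.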
Chain of Lysosomal acid glucosylceramidase (Homo sapiens) (P04062 whole entry, looked up): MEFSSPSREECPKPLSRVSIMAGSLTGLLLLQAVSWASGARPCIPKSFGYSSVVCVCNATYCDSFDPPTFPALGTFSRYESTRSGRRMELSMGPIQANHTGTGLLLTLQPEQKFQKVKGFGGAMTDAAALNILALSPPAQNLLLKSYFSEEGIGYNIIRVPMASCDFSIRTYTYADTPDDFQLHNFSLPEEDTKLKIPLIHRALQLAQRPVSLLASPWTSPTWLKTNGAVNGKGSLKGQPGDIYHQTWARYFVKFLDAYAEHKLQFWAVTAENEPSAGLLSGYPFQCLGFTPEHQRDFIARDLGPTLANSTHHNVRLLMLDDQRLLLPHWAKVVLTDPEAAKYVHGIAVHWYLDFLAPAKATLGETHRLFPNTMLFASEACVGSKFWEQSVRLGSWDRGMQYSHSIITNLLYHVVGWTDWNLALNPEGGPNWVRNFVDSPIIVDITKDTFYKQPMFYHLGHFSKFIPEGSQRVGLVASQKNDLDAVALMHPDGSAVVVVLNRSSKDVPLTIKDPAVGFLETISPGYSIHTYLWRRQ

Assay [2] is described as follows: AP1 Signaling Pathway (AID 357). Also: % is scaled to controls: 0 for no effect and ±100 for the full control effect. As to conditions: ME-180 AP-1-bla reporter, EGF-induced, beta-lactamase ratio, 5 h; at 7.69 µM (top of the series) unless noted. The essentials: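 Read-out was the 460nm/530nm emission ratio (excitation 405nm) after CCF4 loading for 2.5 hours at room temperature. Cells carried an AP-1-driven beta-lactamase reporter, were stimulated with EC50 EGF plus compound for 5 hours, and AC50 values came from titrations.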

Assay [3] in a line: NFAT Signaling Pathway (AID 444).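 Also: carbachol stimulus at about its EC50 of 1 µM final; % is scaled to controls: 0 for no effect and ±100 for the full control effect.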 As to conditions: Jurkat NFAT-bla M1, carbachol, beta-lactamase ratio, 5 h; at 7.69 µM (top of the series) unless noted. The method in brief:
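Read-out: CCF4 FRET ratio (460 nm/530 nm) after 1 h RT dye loading, used for %activity and AC50 from titration series. Cells: Jurkat NFAT-β-lactamase/M1 line, treated with compound plus 1 uM carbachol for 5 h, 37 °C.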

The target in assay [4] is Glucocorticoid receptor (Homo sapiens) (UniProt P04150). The assay can be described thus: GR-GFP Redistribution (AID 450;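 active = compounds whose dose series gives a full or clear partial fitted curve of increased nuclear translocation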; also: potency is read from the fitted curve at half-maximal effect). As to conditions: U2OS GR-GFP nuclear translocation, laser cytometry, 2 h.
Chain of Glucocorticoid receptor (Homo sapiens) (P04150 whole entry, looked up, the tested form may be a part): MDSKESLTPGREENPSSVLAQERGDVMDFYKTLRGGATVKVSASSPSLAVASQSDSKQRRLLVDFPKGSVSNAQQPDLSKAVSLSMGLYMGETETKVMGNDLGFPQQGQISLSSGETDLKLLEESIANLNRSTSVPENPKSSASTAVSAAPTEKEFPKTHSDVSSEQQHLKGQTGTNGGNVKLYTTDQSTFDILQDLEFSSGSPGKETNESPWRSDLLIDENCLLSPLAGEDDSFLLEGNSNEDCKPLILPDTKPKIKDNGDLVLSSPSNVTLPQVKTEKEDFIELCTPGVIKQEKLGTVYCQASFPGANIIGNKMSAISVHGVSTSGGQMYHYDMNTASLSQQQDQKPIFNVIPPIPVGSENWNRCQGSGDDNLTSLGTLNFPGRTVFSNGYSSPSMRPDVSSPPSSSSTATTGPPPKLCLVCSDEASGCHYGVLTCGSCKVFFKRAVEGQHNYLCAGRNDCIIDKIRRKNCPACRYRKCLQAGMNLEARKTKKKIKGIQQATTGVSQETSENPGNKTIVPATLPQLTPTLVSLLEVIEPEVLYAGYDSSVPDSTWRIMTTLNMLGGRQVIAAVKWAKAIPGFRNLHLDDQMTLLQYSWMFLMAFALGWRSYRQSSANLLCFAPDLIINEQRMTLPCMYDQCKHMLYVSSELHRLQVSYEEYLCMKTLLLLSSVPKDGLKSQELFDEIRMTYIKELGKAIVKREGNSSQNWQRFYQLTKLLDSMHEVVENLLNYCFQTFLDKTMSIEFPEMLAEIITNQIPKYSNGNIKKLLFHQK
Assay [5] has the same target. Kind of assay: GR-EFC Redistribution (AID 451; calls by dose curve; also: potency is read from the fitted curve at half-maximal effect). As to conditions: CHO-K1 GR-EFC translocation, beta-gal luminescence, 2 h. The method in brief: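 Translocation of GR-ED fusion to nuclear EA restores b-gal, read by luminescence after 1 h room-temperature detection. Engineered CHO-K1 biosensor cells, 1,000/well, exposed 2 h at 37 C to titrations up to 46 uM final.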
Assay [6] addresses Mitogen-activated protein kinase 10 (Mus musculus) (UniProt Q61831). The assay can be described thus: JNK3 AlphaScreen Assay (AID 530).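 Also: kinase came from lysate of stimulated human HepG2 cells; signal reports phosphorylation of biotinylated GST-cJun 1-79 at Ser73 with 10 µM ATP; % is scaled to controls: 0 for no effect and ±100 for the full control effect.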 As to conditions: JNK3 lysate, c-Jun phosphorylation; series mostly up to 11.4 µM. The essentials:
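Compound titrations were preincubated 15 minutes at room temperature with substrate, antibody and pre-activated JNK3-containing HepG2 lysate. Reactions were started with 10 uM ATP and stopped with EDTA-containing bead buffer for AlphaScreen detection.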

Assay [7] addresses Cytochrome P450 2C9 (Homo sapiens) (UniProt P11712). The assay can be described thus: qHTS Assay for Inhibitors and Substrates of Cytochrome P450 2C9 (AID 883; active = well fitted curve in the direction sought with a large enough effect; an effect the other way counts as inactive or inconclusive; also: nearly all actives have a fitted effect of over 60% in size; also: potency is read from the fitted curve at half-maximal effect). As to conditions: recombinant CYP2C9, luciferin-H luminescence, 60 min; series mostly up to 11.4 µM. The essentials: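 Inhibition of CYP2C9 is scored as loss of luminescence, with 57uM sulphaphenazole defining 100% inhibition. Substrate Luciferin-H is used at 100uM, equal to its KM; enzyme at 10nM in 25mM KPO4, 60 min at 37C with NADPH regeneration.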

Assay [8] deals with Cytochrome P450 3A4 (Homo sapiens) (UniProt P08684). The assay can be described thus: qHTS Assay for Inhibitors and Substrates of Cytochrome P450 3A4 (AID 884; active = well fitted curve in the direction sought with a large enough effect; an effect the other way counts as inactive or inconclusive; also: nearly all actives have a fitted effect of over 50% in size; also: potency is read from the fitted curve at half-maximal effect). As to conditions: recombinant CYP3A4, Luciferin-PPXE luminescence; series mostly up to 57.1 µM. The essentials: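 20 nM human CYP3A4 with 25 uM Luciferin-PPXE (at KM) in 200 mM KPO4, preincubated 10 min with compound; NADPH regeneration started a 60 min RT reaction. Luciferin detected by luminescence, normalized to 57 uM ketoconazole as full inhibition.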
Chain of Cytochrome P450 3A4 (Homo sapiens) (P08684 whole entry, looked up): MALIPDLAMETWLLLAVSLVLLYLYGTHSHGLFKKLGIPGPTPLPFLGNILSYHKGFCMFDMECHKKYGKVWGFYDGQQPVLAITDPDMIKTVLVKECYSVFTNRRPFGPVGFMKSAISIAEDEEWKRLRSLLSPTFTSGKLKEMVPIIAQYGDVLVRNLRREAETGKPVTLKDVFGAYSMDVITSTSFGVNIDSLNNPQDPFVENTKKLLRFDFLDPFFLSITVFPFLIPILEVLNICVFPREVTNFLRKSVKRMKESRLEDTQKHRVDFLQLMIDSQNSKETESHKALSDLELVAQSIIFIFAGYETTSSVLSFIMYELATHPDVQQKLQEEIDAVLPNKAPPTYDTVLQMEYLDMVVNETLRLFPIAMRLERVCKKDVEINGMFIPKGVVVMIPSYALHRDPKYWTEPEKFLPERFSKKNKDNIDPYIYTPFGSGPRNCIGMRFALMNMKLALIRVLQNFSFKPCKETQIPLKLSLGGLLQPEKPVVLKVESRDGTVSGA

The target is the same in assay [9]. Kind of assay: qHTS Assay for Activators of Cytochrome P450 3A4 (AID 885; active = well fitted curve in the direction sought with a large enough effect; an effect the other way counts as inactive or inconclusive; also: nearly all actives have a fitted effect of over 65% in size). As to conditions: recombinant CYP3A4, Luciferin-PPXE luminescence, 60 min; series mostly up to 11.4 µM. The essentials: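 Quantitative HTS format: compounds preincubated with 20nM human CYP3A4 and Luciferin-PPXE substrate at KM, reaction started by NADPH regeneration, stopped after 60 min, luciferase luminescence read 20 min later.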

The target in assay [10] is Cytochrome P450 2C19 (Homo sapiens) (UniProt P33261). Kind of assay: qHTS Assay for Inhibitors and Substrates of Cytochrome P450 2C19 (AID 899; active = well fitted curve in the direction sought with a large enough effect; an effect the other way counts as inactive or inconclusive; also: nearly all actives have a fitted effect of over 60% in size; also: potency is read from the fitted curve at half-maximal effect). As to conditions: recombinant CYP2C19, luciferin-H EGE luminescence; series mostly up to 11.4 µM. The method in brief: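 5nM enzyme + 10uM Luciferin-H EGE (=KM), 50mM KPO4; cpd pin-transferred, 10 min 37C; NADPH regen, 60 min 37C; stopped w/ luciferin detection reagent, 20 min; luminescence. Normalized to 57uM ketoconazole (AC100).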
Chain of Cytochrome P450 2C19 (Homo sapiens) (P33261 whole entry, looked up): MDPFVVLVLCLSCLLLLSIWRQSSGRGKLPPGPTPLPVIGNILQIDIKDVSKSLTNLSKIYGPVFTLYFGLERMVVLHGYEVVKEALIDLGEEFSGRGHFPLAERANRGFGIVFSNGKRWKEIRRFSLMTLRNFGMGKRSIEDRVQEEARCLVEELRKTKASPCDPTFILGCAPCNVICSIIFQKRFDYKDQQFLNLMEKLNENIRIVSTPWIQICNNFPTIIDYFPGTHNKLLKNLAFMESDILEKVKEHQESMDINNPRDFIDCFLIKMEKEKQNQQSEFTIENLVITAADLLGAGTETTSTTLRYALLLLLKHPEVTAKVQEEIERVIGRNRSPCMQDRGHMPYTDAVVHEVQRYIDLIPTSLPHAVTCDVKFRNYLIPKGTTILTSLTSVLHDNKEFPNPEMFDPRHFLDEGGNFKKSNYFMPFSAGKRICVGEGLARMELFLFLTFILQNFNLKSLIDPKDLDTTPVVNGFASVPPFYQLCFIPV

Assay [11] deals with 3',5'-cyclic-AMP phosphodiesterase 4B (Homo sapiens) (UniProt Q07343). Kind of assay: qHTS Assay for Inhibitors of PDE-IV (AID 607; active = well fitted activation curve with a large enough effect in the main read-out, with a control signal flat, not every such curve was filed as active; also: % of control where 0% means no effect). As to conditions: HEK293 ACTOne CNG channel cells, membrane potential fluorescence; series mostly up to 22.9 µM. The essentials: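 Live HEK293 cells with a modified cyclic nucleotide-gated (CNG) channel report intracellular cAMP via membrane-potential dye fluorescence (ex 535/em 590 nm). Endogenous PDE-IV was targeted. Compounds were tested at up to 22.9 uM final; RO 20-1724 100 uM served as control.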
Chain of 3',5'-cyclic-AMP phosphodiesterase 4B (Homo sapiens) (Q07343 whole entry, looked up): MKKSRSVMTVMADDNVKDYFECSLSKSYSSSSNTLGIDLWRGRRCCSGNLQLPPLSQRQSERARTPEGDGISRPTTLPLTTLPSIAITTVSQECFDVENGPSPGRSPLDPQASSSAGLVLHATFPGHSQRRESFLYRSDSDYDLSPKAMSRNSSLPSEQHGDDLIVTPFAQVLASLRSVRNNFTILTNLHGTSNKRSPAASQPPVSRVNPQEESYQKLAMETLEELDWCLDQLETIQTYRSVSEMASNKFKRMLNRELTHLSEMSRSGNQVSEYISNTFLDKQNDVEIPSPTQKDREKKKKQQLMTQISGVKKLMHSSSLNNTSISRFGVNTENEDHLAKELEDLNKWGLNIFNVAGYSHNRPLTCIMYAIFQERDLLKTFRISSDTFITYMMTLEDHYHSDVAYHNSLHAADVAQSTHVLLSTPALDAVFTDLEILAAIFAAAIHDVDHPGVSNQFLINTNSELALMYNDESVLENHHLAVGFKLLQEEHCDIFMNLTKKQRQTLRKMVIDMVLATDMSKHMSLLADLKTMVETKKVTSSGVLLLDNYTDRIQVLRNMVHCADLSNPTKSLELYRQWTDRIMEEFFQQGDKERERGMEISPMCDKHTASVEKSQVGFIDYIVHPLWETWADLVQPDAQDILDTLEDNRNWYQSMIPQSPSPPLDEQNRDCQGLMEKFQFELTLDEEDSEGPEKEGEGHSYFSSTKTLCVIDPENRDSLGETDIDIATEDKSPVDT

A short description of assay [12]: Stat Signaling Pathway (AID 446).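 Also: ME-180 cervical cancer cells given 40 pM IL-6 alongside compound; SIE-controlled beta-lactamase reporter measured as 460/530 nm FRET emission ratio; % is scaled to controls: 0 for no effect and ±100 for the full control effect.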 As to conditions: ME-180 (cervical carcinoma) SIE beta-lactamase reporter, IL-6 stimulated, 5 h; at 7.69 µM (top of the series) unless noted. The method in brief:
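IL-6/STAT signaling read in ME-180 cells via an SIE beta-lactamase reporter. Stimulus was 40 pM IL-6 (its AC50) for 5 hrs, so both activation and inhibition register.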

In assay [13] the target is Cytochrome P450 2D6 (Homo sapiens) (UniProt P10635). The assay can be described thus: qHTS Assay for Inhibitors and Substrates of Cytochrome P450 2D6 (AID 891; active = well fitted curve in the direction sought with a large enough effect; an effect the other way counts as inactive or inconclusive;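 also: luciferin methyl ether substrate demethylated by CYP2D6 with NADPH regeneration; % is scaled to controls: 0 for no effect and ±100 for the full control effect; nearly all actives have a fitted effect of over 60% in size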). As to conditions: recombinant CYP2D6, luciferin-ME EGE luminescence; series mostly up to 11.4 µM. The essentials:
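Human CYP2D6 (5 nM) with 30 uM Luciferin-ME EGE (at Km) in 100 mM KPO4, compound preincubated 10 min, then NADPH regeneration system for 60 min at room temperature. Luciferin read by luminescence; normalized to 1.43 uM quinidine.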

Values without a mark were called inactive. Inconclusive results are not listed. Active and inactive are the calls of the source. Unless noted, calls follow the shape of the dose curve; as a rule, active = well fitted curve in either direction with a large enough effect (not every such curve was filed as active); inconclusive = small, poorly fitted or top-dose-only effect, or another doubt; inactive = flat fitted curve, though single readings scatter. Bounds are passed on as bounds.

Chain of Cytochrome P450 2C9 (Homo sapiens) (P11712 whole entry, looked up): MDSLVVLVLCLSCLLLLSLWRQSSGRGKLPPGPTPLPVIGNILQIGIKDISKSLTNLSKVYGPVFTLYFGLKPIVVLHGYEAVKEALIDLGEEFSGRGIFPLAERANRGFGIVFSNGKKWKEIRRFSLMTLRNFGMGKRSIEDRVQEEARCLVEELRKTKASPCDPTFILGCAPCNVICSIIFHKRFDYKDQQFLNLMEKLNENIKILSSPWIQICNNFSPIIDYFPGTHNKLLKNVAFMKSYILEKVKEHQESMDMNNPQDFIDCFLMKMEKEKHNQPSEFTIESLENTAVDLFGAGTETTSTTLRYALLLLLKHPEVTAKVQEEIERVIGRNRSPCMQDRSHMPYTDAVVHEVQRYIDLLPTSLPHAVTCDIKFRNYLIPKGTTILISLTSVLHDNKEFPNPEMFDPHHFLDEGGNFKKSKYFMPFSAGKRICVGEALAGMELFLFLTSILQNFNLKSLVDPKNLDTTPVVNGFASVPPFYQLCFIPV
Chain of Cytochrome P450 2D6 (Homo sapiens) (P10635 whole entry, looked up): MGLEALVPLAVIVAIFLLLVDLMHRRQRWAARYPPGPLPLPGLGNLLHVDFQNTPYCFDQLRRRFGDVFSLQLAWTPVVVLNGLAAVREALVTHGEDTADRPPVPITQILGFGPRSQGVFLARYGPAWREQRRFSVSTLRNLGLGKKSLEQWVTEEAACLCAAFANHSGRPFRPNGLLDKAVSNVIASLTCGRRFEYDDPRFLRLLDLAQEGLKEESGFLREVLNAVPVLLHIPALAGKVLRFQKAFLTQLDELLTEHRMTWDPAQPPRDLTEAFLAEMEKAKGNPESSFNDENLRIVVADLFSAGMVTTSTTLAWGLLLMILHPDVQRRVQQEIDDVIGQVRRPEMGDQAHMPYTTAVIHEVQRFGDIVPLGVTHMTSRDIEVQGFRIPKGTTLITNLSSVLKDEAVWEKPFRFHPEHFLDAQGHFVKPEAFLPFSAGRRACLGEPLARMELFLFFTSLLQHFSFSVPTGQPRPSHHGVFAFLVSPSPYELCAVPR

As to `Nc1ccc(N(S(=O)(=O)c2ccccc2)S(=O)(=O)c2ccccc2)c(Cl)c1`, the Potency was above 11.4 µM in assay [1]; above 46 µM in assay [4]; above 9.22 µM in assay [5]; 3.16 µM (active) in assay [7]; 0.0316 µM (active) in assay [8]; 0.158 µM (active) in [10]. Further, the activity change, negative = inhibition in assay [2] was -27.7%; in assay [3], -14.8%. Besides, the Potency entry in assay [6] and in assay [9] was “inactive” each time.

With `CN(C)c1ccc(C(c2ccc(N(C)C)cc2)c2ccc([N+](=O)[O-])cc2)cc1`, the figures for the Potency in assay [1], in [4] and in assay [5] were above 11.4 µM, above 46 µM and above 9.22 µM, respectively. Moreover, the activity change, negative = inhibition is 5.91% in assay [2] and -16.6% in assay [3]. Besides, the Potency result in [11] and in assay [9] was “inactive” throughout.

As for `O=C(O)[C@H](/C=C\c1ccccc1)c1ccccc1`, the Potency in [1] is above 11.4 µM; in assay [4], above 46 µM; in [5] it was above 9.22 µM. Also, the activity change, negative = inhibition was 0.652% in [2] and -12% in [3]. In addition, the Potency result in assay [6] and in assay [11] was “inactive” each time.

In the case of `CN1CCC[C@@H]1c1cccnc1.O=C(O)c1ccccc1O.O=C([OH2+])c1ccccc1O.O=C([OH2+])c1ccccc1O.O=C([OH2+])c1ccccc1O.[Cu]`, in [1], the Potency is above 11.4 µM. Also, the activity change, negative = inhibition is 0.0867% in assay [2] and -1.52% in [3]. Further, the activity, negative = inhibition in assay [12] is 12.5%. In addition, the Potency entry in [6] and in [11] was “inactive” in each case.

Regarding `CCN(CC)CCN1C(=O)c2cccc3cc(N)cc(c23)C1=O`, the Potency was above 11.4 µM in assay [1], above 46 µM in assay [4] and above 9.22 µM in assay [5]. For the same molecule, the activity change, negative = inhibition in [2] is 25.3%; in [3], -6.74%. For the same molecule, the Potency entry in assay [6] and in assay [11] was “inactive” throughout.

For the molecule `O=[N+]([O-])c1ccc2c(N=Nc3ccc4ccccc4c3O)c(O)cc(S(=O)(=O)O)c2c1`, the Potency in assay [1] was above 11.4 µM; in assay [4], above 46 µM; in assay [5], above 9.22 µM; in [7], 3.16 µM (active). Also, the activity change, negative = inhibition in [2] was -18.5%; in [3], -9.87%. The Potency entry in assay [11] was “inactive”.

In the case of `OC[C@@H]1CCC[C@H](n2cnc3c(=S)nc[nH]c32)O1`, the Potency in assay [1] is above 11.4 µM; in assay [4], above 46 µM; in assay [5], above 9.22 µM. The activity change, negative = inhibition in [2] was 1.32%; in [3], 24.8%. Also, the Potency result in assay [6] is “inactive”.

Regarding `O=C(O)CSCC(=O)c1ccccc1`, the values for the Potency in assay [1], in assay [4] and in [5] were above 11.4 µM, above 46 µM and above 9.22 µM, respectively. For the same molecule, the figures for the activity change, negative = inhibition in assay [2], in assay [3] and in [8] were 3.6%, 11.1% and -4.13% [at 11.4 µM], respectively. The Potency result in [6], in [11], in [7], in assay [13] and in assay [10] was “inactive” in each case.

Consider `C[N+](C)([O-])Cc1cc(-c2ccccc2)ccc1O`, for which the Potency was above 11.4 µM in assay [1], above 46 µM in [4] and above 9.22 µM in [5]. The activity change, negative = inhibition in assay [2] was -2.32%; in [3], 1.32%. Further, the Potency result in assay [6] and in assay [11] was “inactive” throughout.

Regarding `CCOC(=O)Cn1c(C(F)(F)F)nc2nc(Cl)c(Cl)nc21`, the Potency in assay [1] is above 11.4 µM; in assay [4], above 46 µM; in assay [5], above 9.22 µM. Further, the results for the activity change, negative = inhibition in [2] and in [3] were 6.84% and -10.5%, respectively. Moreover, the Potency result in [6] was “inactive”.

`CC(CCc1nc2ccccc2s1)(c1ccc(O)cc1)c1ccc(O)cc1`: the Potency was above 11.4 µM in [1], above 46 µM in [4] and above 9.22 µM in assay [5]. Moreover, the activity change, negative = inhibition in assay [2] was 7.74%; in assay [3] it was 1.62%. The Potency result in assay [6] and in [11] was “inactive” in each case.

On to `O=C(O)c1ccc2c(c1C(=O)O)C(=O)OC2(c1ccc(O)cc1)c1ccc(O)cc1`, for which the Potency is above 11.4 µM in [1], above 46 µM in assay [4] and above 9.22 µM in assay [5]. Moreover, the activity change, negative = inhibition is 2.33% in [2] and 0.0722% in assay [3]. In addition, the Potency result in [6] and in assay [11] was “inactive” each time.

For the molecule `Cc1cc(C)nc(NC(=O)COc2ccc(Cl)cc2)c1`, the Potency in [1] is above 11.4 µM; in [4] it was above 46 µM; in assay [5], above 9.22 µM. Moreover, the activity change, negative = inhibition in assay [2] is 7.73%; in assay [3] it was -19.2%. For the same molecule, the Potency entry in assay [6] and in assay [11] was “inactive” in each case.

Regarding `O=C(O)C[C@H](Nc1ccccc1)C(=O)O`, the Potency in assay [1] was above 11.4 µM; in [4], above 46 µM; in assay [5] it was above 9.22 µM. For the same molecule, the values for the activity change, negative = inhibition in [2] and in assay [3] were 0.63% and 19.5%, respectively. The Potency result in assay [6] and in assay [11] was “inactive” each time.

For the molecule `O=C(O)c1oc(C(=O)O)c(C(=O)O)c1C(=O)O`, the results for the Potency in [1], in assay [4] and in assay [5] were above 11.4 µM, above 46 µM and above 9.22 µM, respectively. Moreover, the results for the activity change, negative = inhibition in assay [2] and in assay [3] were 10.9% and 7.7%, respectively. Moreover, the Potency result in [6] and in assay [11] was “inactive” each time.

`COc1ccc(C[C@H](O)CN2CCOCC2)cc1`: the Potency is above 11.4 µM in assay [1], above 46 µM in assay [4] and above 9.22 µM in assay [5]. The activity change, negative = inhibition in [2] is -3.04%. The activity, negative = inhibition in [12] was 9.2%. Also, the Potency entry in [6] and in assay [11] was “inactive” in each case.

Turning to `COC(=O)c1ccc(CCc2cc(O)ccc2O)cc1`, the Potency is above 11.4 µM in assay [1], above 46 µM in assay [4], above 9.22 µM in assay [5] and 3.16 µM (active) in assay [10]. For the same molecule, in assay [2], the activity change, negative = inhibition was -7.43%. Moreover, in assay [12], the activity, negative = inhibition is -16.8%. Moreover, the Potency result in assay [6], in assay [11] and in assay [9] was “inactive” in each case.

On to `O=C(O)c1ccc(N[C@H](c2ccccc2)c2ccc3cccnc3c2O)cc1`, for which the Potency was above 11.4 µM in assay [1], above 46 µM in [4] and above 9.22 µM in assay [5]. Besides, the activity change, negative = inhibition in assay [2] is -0.822%. The activity, negative = inhibition in assay [12] was -17%. The Potency result in assay [6] and in assay [11] was “inactive” throughout.
